Compounds with a hit are over-represented: about 3.5% of the library has one in this group of screens.
Bead autofluor – counter-screen for toxin protease inhibitors: compound fluorescence | fluorescence intensity (concentration not given with the values) | compound autofluorescence counterscreen, microsphere flow cytometry; hits give high values | AID 624483 | 3.1% of 360,000 active; in the data active = fluorescence intensity above about 16000; inconclusive = no clear call, values can overlap the other calls
Anthrax LF prot – blocks Bacillus anthracis lethal factor protease; AID 588501; multiplex microsphere protease cleavage assay, LF; P15917; 0.12% of 360,000 active; inhibition, % at 10 µM; also: plate controls were buffer without enzyme for full effect and enzyme alone for no effect
Target sequence (P15917 whole entry, looked up): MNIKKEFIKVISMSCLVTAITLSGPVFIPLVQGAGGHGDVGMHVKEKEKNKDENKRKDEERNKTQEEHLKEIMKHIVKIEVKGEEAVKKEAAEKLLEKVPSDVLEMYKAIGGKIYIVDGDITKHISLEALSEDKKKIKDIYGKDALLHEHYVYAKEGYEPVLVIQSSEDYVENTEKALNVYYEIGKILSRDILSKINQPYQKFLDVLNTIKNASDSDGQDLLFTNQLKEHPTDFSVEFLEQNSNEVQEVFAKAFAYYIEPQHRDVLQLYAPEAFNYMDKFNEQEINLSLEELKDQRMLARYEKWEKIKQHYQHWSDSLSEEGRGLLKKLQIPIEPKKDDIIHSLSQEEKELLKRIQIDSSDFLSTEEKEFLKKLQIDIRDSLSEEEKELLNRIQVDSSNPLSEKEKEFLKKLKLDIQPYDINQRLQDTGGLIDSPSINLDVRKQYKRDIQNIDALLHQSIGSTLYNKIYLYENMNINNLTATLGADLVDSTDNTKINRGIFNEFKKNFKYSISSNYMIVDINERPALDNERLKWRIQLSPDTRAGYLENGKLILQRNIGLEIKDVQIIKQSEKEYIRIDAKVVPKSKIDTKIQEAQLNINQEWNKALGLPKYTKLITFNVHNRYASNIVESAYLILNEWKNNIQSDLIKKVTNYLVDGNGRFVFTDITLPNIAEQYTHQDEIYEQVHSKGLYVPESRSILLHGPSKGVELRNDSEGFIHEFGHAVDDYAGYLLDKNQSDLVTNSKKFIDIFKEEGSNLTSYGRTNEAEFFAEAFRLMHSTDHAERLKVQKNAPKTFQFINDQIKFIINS
BoNT-A LC inh2 – blocks Botulinum neurotoxin A light chain protease; multiplex microsphere protease substrate cleavage, flow cytometry; inhibition, % at 10 µM; 0.17% of 360,000 active; AID 588499; also: plate controls were buffer without enzyme for full effect and enzyme alone for no effect
BoNT-F LC inh – BoNT F light chain protease inhibition | inhibition, % at 10 µM | Multiplex microsphere protease cleavage assay, flow cytometry | 0.22% of 360,000 active; in the data active = inhibition above about 35%, passing the limit was not always enough; inconclusive = no clear call, values can overlap the other calls; also: plate controls were buffer without enzyme for full effect and enzyme alone for no effect
BH1578 lux ind – quorum light induction in luxS cqsA deficient V. cholerae; activation, % at 18.7 µM; 0.16% of 350,000 active; V. cholerae BH1578 lux reporter, luminescence, 6 h; in the data active = activation mostly above about 9.7%, no sharp cut-off; inconclusive = no clear call, values can overlap the other calls; inactive = mostly below about 3.7%
* marks the source's active call; other numbers are inactive results; i = inactive; ? = inconclusive; . = no result shown. Rule as the data show it, unless noted: active = inhibition above about 30%; inconclusive = no clear call, values can overlap the other calls; inactive = below that.

SMILES	Bead autofluor	Anthrax LF prot	BoNT-A LC inh2	BoNT-F LC inh	BH1578 lux ind
CCC(NC(=O)c1cccc(Cn2nc(C)c([N+](=O)[O-])c2C)c1)c1ccc(C(C)C)cc1 (stereo unspecified)	22838*	-2	1	-1	-1
Brc1ccc(-c2nc3ncccn3c2NC2CCCCC2)o1	10320	-11	0	-11	-1
Cc1ccc(S(=O)(=O)NCCC(=O)NCC(c2ccco2)N2CCCCC2)cc1C (stereo unspecified)	5234	-2	-1	-1	i
Cc1c(Cl)cccc1N=c1c([N+](=O)[O-])nn(-c2ccccc2)n1O	11211	-2	-1	-9	0
CC(=O)c1ccccc1Oc1ncnc(N)c1[N+](=O)[O-]	2809	4	-1	6	i
Cc1cccc(NC(=S)N2N=CCC2c2ccccc2)c1 (stereo unspecified)	17190*	-1	-2	-5	i
O=C(OCCN1C(=O)c2cccc3c(N4CCOCC4)ccc(c23)C1=O)c1ccc(Cl)cc1Cl	4710	24	51*	19	0
COc1ccc2cc(CCNS(=O)(=O)c3ccc(NC(C)=O)cc3)c(=O)[nH]c2c1	3850	-12	-2	18	-2
CCC1(CC)C(=O)NC(=O)NC1=Nc1ccccc1	1967	0	0	0	-8
Cc1cc(Cl)ccc1OCC(=O)OCC(=O)N1CCC(C(N)=O)CC1	?	0	1	-2	0
CCn1nnc(NC(=O)COc2ccc([N+](=O)[O-])cc2)n1	4478	4	-1	-7	0
CCn1c(SCC(=O)c2ccc(OC)cc2)nnc1C1CC1	4200	0	-2	-12	i
C/C(=N/Nc1ncc(C(F)(F)F)cc1Cl)c1ccncc1	5224	-4	-1	-6	i
Cc1ccccc1SCC(=O)Nc1ccc(N2CCOCC2)cc1	3477	0	0	-11	-1
Cc1ccc(S(=O)(=O)N(CC(=O)Nc2ccccc2C(=O)O)c2ccccc2)cc1	2546	0	-1	1	-1
CCCCNC(=S)NNC(=O)c1csc(C)c1	22322*	-3	0	-2	i
C=CCSc1ncccc1C(=O)NCCc1ccc(Cl)cc1	7097	-15	1	20	i
Cc1cc2c3c(c1)C1(SCC(=O)N1c1ccc(F)cc1)C(=O)N3C(C)(C)CC2C (stereo unspecified)	18092*	-4	-8	-10	-1
Cc1c(C(=O)NC(C)CN2CCCCC2)oc2ccccc12 (stereo unspecified)	17372*	5	1	-4	i
CCOC(=O)CN(C(=O)CSc1nnc(CNc2ccc(F)cc2)o1)c1ccccc1	7297	-4	3	1	-1
S=C(Nc1ccc2nc(-c3ccccn3)c(-c3ccccn3)nc2c1)N1CCCCCC1	2061	10	20	5	-4
CCCn1c(N)c(C(=O)CSc2nnc(-c3ccoc3C)n2C)c(=O)n(C)c1=O	2796	-2	0	5	-1
CC1(C)C[C@H]2C3=CCC4[C@@]5(C)CC[C@H](O)[C@](C)(CO)C5CC[C@@]4(C)[C@]3(C)C[C@H]3O[C@@H]1[C@H](O)[C@]32CO (stereo partly specified)	4213	-1	0	-4	0
c1ccc(-n2ncc3c(NCCN4CCOCC4)ncnc32)cc1	16340*	1	0	0	2
O=S(=O)(Nc1ccc2c(c1)nc1n2CCOC1)c1ccc(Cl)cc1	22037*	2	1	2	-4
SMILES	Bead autofluor	Anthrax LF prot	BoNT-A LC inh2	BoNT-F LC inh	BH1578 lux ind
CC(=O)NCCNC(=O)[C@H](Cc1ccccc1)NC(=O)c1cccs1	20647*	-5	?	-1	i
CCN(CC)c1ccc2cc(-c3nnc(-c4ccccc4)o3)c(=O)oc2c1	4020	10	8	18	5
COc1ccc(CC(NC(C)=O)C(=O)N2CCN(C(=O)Nc3ccc(Cl)cc3)CC2)cc1OC (stereo unspecified)	22516*	-8	1	-1	-2
CCCN(CC(=O)Nc1ccccc1C)C(=O)/C=C/c1ccc(S(=O)(=O)N2CCCCCC2)cc1	5653	-2	2	7	i
Clc1ccc(-c2cn(-c3nc4ccccc4s3)nn2)cc1	5578	6	0	-5	.
CCC(C)NC(=O)C1CC(c2ccc(OC)cc2)=NO1 (stereo unspecified)	20670*	-8	6	7	0
Cc1cc(C)cc(N(C(C)C(=O)NCCC2=CCCCC2)S(C)(=O)=O)c1 (stereo unspecified)	23149*	0	-2	-5	0
COc1cccc(C2NC(=O)NC(C)=C2C(=O)Nc2cc(OC)ccc2OC)c1 (stereo unspecified)	17900*	1	-4	-5	i
Cc1oc(-c2ccccc2)cc1C(=O)NC1CCN(Cc2ccccc2)CC1	5292	-3	1	-3	-1
COc1ccc(CC(=O)NC2CCN(Cc3nnnn3C(C)(C)C)CC2)cc1OC	20961*	-3	?	-6	i
O=C(NCCc1ccco1)C(=O)NCC1OCCCN1S(=O)(=O)c1ccccc1 (stereo unspecified)	5549	-1	0	13	1
COc1cccc(OC)c1OCCN1CCN(C(c2ccccc2)c2ccccc2)CC1	3087	-3	-1	-9	i
CCn1c(-c2cccnc2Cl)nc2cc(Cl)c(Cl)cc21	23561*	-2	?	0	2
CC(=NCCCN1CCCCC1)c1c(O)n(Cc2ccccc2)c(=O)[nH]c1=O	3960	4	3	13	0
Cc1occc1C(=O)NCc1cccs1	2482	0	0	0	i
CCOc1ccc(-c2nnc(SCC(=O)N(CC)CC)n2N)cc1	21180*	1	-4	-5	i
O=C(CN1CCN(Cc2ccccc2)CC1)NCC1COc2ccccc2O1 (stereo unspecified)	23257*	-2	-1	-3	-3
CCN(CC)CCCNC(=O)C1c2ccccc2Oc2ccccc21	5036	3	1	4	i
Cc1ccc(C(=O)N/C(=C\c2cn(C)c3ccccc23)C(=O)NCCN2CCOCC2)cc1	4569	-3	0	-7	4
Cc1c(C(=O)N2CCN(c3ccccc3F)CC2)sc2nc(-c3ccccc3)cn12	21586*	-8	?	0	i
CC(C)CSc1nnc2c(n1)[nH]c1ccccc12	11366	0	1	9	-8
COc1ccc(CN(CCN(C)C)Cc2ccccc2)c(OC)c1	20994*	-8	-1	-3	6
COc1cccc(OC)c1C(=O)Nc1ccc2c(c1)OCCO2	25227*	-1	-4	-5	i
Cc1cccc(N2C(=O)CC(N3CCN(C(=O)c4ccccc4)CC3)C2=O)c1 (stereo unspecified)	23162*	-1	0	0	i
COc1cc(NC(=O)COc2ccc(-n3ccnc3)cc2)cc(OC)c1	3882	5	0	3	i
COc1ccc(N(CC(=O)NCC2CCCO2)S(=O)(=O)c2ccc(C)cc2)cc1OC (stereo unspecified)	16225*	0	0	-1	i
CCCCC(=O)NC1(C(F)(F)F)NC(=O)N(Cc2ccccc2)C1=O (stereo unspecified)	3902	-2	0	2	-2
Cc1ccc(N(C)S(=O)(=O)c2ccc(C)cc2)cc1	24242*	0	-4	-6	0
O=C(CN(c1ccccc1F)S(=O)(=O)c1ccccc1)NC1CCCCCC1	10895	-3	0	1	4

Source: PubChem BioAssay (several laboratories)
